# Source: PubChem
# FBA Mtb inh = inhibitors of M. tuberculosis fructose-bisphosphate aldolase; P9WQA3; 2.3% of 360,000 active; purified M. tuberculosis FBA, fluorescence read-out; AID 588726; inhibition, % at 1 µM; in the data active = inhibition above about 27%;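 note: 0% = vehicle and 100% = reference inhibitor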
# Target sequence (P9WQA3 whole entry, looked up): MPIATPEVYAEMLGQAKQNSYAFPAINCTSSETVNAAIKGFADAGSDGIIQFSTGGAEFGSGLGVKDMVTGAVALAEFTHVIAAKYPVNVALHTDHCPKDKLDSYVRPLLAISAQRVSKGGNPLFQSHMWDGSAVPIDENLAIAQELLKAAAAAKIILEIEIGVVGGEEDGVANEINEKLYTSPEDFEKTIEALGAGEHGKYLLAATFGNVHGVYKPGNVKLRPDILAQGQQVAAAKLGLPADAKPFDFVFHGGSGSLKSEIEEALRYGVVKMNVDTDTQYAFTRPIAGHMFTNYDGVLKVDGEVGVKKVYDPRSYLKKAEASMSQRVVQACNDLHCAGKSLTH
# Autofluor counter = flagged as autofluorescent in microsphere protease counterscreen. compound autofluorescence counterscreen, microsphere flow cytometry; stronger effect = higher value. fluorescence intensity (concentration not given with the values). 3.1% of 360,000 active. AID 624483; in the data active = fluorescence intensity above about 16000; inconclusive = no clear call, values can overlap the other calls
# Anthrax LF prot = inhibitors of Bacillus anthracis lethal factor protease. multiplex microsphere protease cleavage assay, LF. inhibition, % at 10 µM. 0.12% of 360,000 active; note: plate controls were buffer without enzyme for full effect and enzyme alone for no effect
# BoNT-A LC inh2 = BoNT A light chain protease inhibition. multiplex microsphere protease substrate cleavage, flow cytometry. inhibition, % at 10 µM. 0.17% of 360,000 active. AID 588499; note: plate controls were buffer without enzyme for full effect and enzyme alone for no effect
# GDH-TPI inh = counter-screen for M. tuberculosis FBA inhibitors: GDH-TPI coupled enzymes; GDH-TPI coupled enzyme counterscreen, NADH absorbance; inhibition, % at 4.8 µM; 1.2% of 360,000 active; AID 588335; in the data active = inhibition above about 30%;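 note: 0% = DMSO wells and 100% = wells lacking the enzyme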
# BoNT F protease = inhibitors of Botulinum neurotoxin F light chain protease | Multiplex microsphere protease cleavage assay, flow cytometry | inhibition, % at 10 µM | 0.22% of 360,000 active; in the data active = inhibition above about 35%, passing the limit was not always enough; inconclusive = no clear call, values can overlap the other calls; note: plate controls were buffer without enzyme for full effect and enzyme alone for no effect
# Starred values were filed as active, the others as inactive; i = inactive; ? = inconclusive; / = no result shown; + = active, no number. This is a sample that favours compounds with a hit; in the whole collection about 6.6% have one here. Cut-off read from the data, not from the text of the source, unless noted: active = inhibition above about 30%; inconclusive = no clear call, values can overlap the other calls; inactive = below that.
SMILES,FBA Mtb inh,Autofluor counter,Anthrax LF prot,BoNT-A LC inh2,GDH-TPI inh,BoNT F protease
Cc1cc2c(C)c(C)c(=O)[nH]c2cc1N,+,4668,-7,1,35*,-61
CCN(CC(=O)Nc1ccc(OC)c(Cl)c1)CC(=O)NC(C)C,0,4156,-3,0,5,-3
O=C(O)CCC1C(=O)NC(=O)CC1c1ccccc1 (stereo unspecified),-2,3965,-8,-1,4,-6
CN1CCN(C2CCCCCC2)CC1,0,23426*,0,-1,13,0
CCn1nc(C)cc1C(=O)N1CCCC(N2CCN(Cc3ccc4c(c3)OCO4)CC2)C1 (stereo unspecified),0,5874,1,-2,6,1
COc1ccc(/C=C/c2c(-c3ccc(OC)cc3)sc3ccc(N4CCOCC4)cc23)cc1,4,3851,-5,0,23,-8
CCOc1ccc(NC(=O)COC(=O)Cn2nc(C)c([N+](=O)[O-])c2C)cc1OCC,-2,3554,0,0,7,-1
CCN1CCN(CCCNC(=O)c2cc3cc4ccc(OC)cc4nc3o2)CC1,+,3045,7,1,25,?
CCc1cccc(CC)c1-n1c(SCC(=O)N2CCc3ccccc3C2)nnc1-c1cccnc1,-2,36354*,16,18,7,19
CC(C)CCNC(=O)c1cc2c(=O)n3ccccc3nc2s1,121*,3416,-12,-3,26,-32
O=C(CSc1ncn(-c2ccccc2)n1)Nc1ccc2c(c1)OCCO2,1,24180*,0,-1,-1,-2
Cn1c(SCc2ccccc2F)nnc1-c1ccccn1,-1,2236,0,0,-4,2
Cc1cccc(NC(=O)CSc2nccn2Cc2ccco2)c1C,0,3938,3,2,8,4
COc1ccc(OC)c(C2C(C(C)=O)=C(O)C(=O)N2c2ccc(O)cc2)c1 (stereo unspecified),-1,2804,1,0,23,2
COc1cccc2[nH]c(C(=O)NN)c(N)c12,6,4899,-9,0,14,-34
Cc1noc(C)c1C(=O)Nc1nc2ccc(S(C)(=O)=O)cc2s1,1,3817,6,12,54*,30
CC1CN(C(=O)c2cc(F)c(F)cc2Cl)CC(C)O1 (stereo unspecified),5,9582,-2,1,-1,-2
CCN1CCN(CCCNC(=O)Cn2nc(C)n3nc(-c4ccccc4)cc3c2=O)CC1,-1,6440,2,0,-15,-4
CCCCN(CC)CCNS(=O)(=O)c1ccc2c(c1)oc(=O)n2C,2,15823,2,2,9,0
Cc1cc(C(=O)NN=Cc2ccc(-c3ccc(F)cc3)o2)c(C)o1,5,3100,-4,0,53*,-2
CCOc1ccc(N2C(=O)c3cccnc3C2Nc2ccc(Cl)cc2)cc1 (stereo unspecified),-2,21889*,0,2,-8,1
CCOC(=O)c1c(C)n(C)c2cc([N+](=O)[O-])c(O)c([N+](=O)[O-])c12,4,3816,-8,0,-5,3
Cc1ccccc1OC(C)C(=O)NCCCN1CCOCC1 (stereo unspecified),-1,4350,1,-1,2,-4
CC(C)(C)c1nnc(NC(=O)C2CCN(C(=O)c3ccco3)CC2)s1,1,4322,-4,-3,-6,-2
CCN(CC)CCN(Cc1cc2cc3c(cc2[nH]c1=O)OCCO3)C(=S)NCCOC,23,3020,-3,0,25,-1
SMILES,FBA Mtb inh,Autofluor counter,Anthrax LF prot,BoNT-A LC inh2,GDH-TPI inh,BoNT F protease
COc1ccc(CNC(=O)c2ccc(=O)oc2)cc1OC,1,4767,2,0,60*,2
COc1cc(OC)c(C2C(C(=O)Nc3ccc(C)cc3C)=C(C)Nc3ncnn32)cc1OC (stereo unspecified),3,23198*,-3,0,-4,-1
Cc1occc1C(=O)NNC(=O)CN1C(=O)NC2(CCCCC2)C1=O,6,?,-4,-4,0,-5
CCOc1ccc(OCC)c(NC(=O)CCn2c(=O)oc3ccccc32)c1,-1,19376*,1,?,-2,0
N#CCc1c(C#N)c(N)nc(N2CCN(Cc3ccc4c(c3)OCO4)CC2)c1C#N,4,19575*,0,4,27,1
COc1cccc(C(=O)OCC(=O)N2CCc3ccccc3C2)c1OC,5,3886,-6,0,-4,-3
Cc1[nH]n(-c2ccc([N+](=O)[O-])cc2)c(=O)c1C=NCCN1CCN(C(=O)c2ccc(Br)cc2)CC1,-8,?,-1,2,30,16
Cc1cc(C)cc(NC(=O)CSc2nnc(-c3ccccc3C)o2)c1,-2,19314*,-8,?,-2,0
CCOP(=O)(c1ccc(N(C)C)cc1)C(O)c1cccnc1 (stereo unspecified),0,4211,-23,-1,2,?
Nc1n[nH]c(N)c1N=Nc1ccccc1F,1,3594,2,0,38*,-32
Cc1ccc(N2CCN(C(=S)Nc3ccc(Cl)cc3)CC2)cc1,-1,3667,-4,-2,11,15
CN(/N=C/c1cccs1)c1cc(=O)n(C)c(=O)[nH]1,-4,4699,4,0,48*,2
O=c1c2cc(N3CCOCC3)ccc2[nH]c(=S)n1CCCN1CCCCC1,4,9667,3,0,31*,8
CN1c2ccccc2-c2nc3ccccc3n2C1c1ccccn1 (stereo unspecified),47*,4485,-2,1,9,0
COc1ccc2cc3cc(C(=O)NCCCN4CCC(C)CC4)oc3nc2c1,+,5114,0,-2,32*,-5
COCc1c(C(=O)OC)nnn1-c1ccc(C(F)(F)F)cc1[N+](=O)[O-],-6,3741,-1,-1,-1,-3
O=C1CCCCC(=O)[C@H](O)C[C@H](COCc2ccccc2)O1,/,6090,-8,0,/,-2
CCN(CC)c1ccc(/C=N/NC(=O)CNC(=O)C2COc3ccccc3O2)c(O)c1 (stereo unspecified),5,4336,3,3,33*,0
CCN1Cc2c(/C=C/c3ccccc3)nc3ccc(OC)cc3c2N(c2cccc(Cl)c2)C1,4,4228,13,53*,16,-8
Cc1ccc2[nH]cc(CCNC(=O)CN3C(=O)c4ccccc4C3=O)c2c1,2,2612,0,0,-1,-1
CCN(CC)NC(=S)Nc1ccccc1,1,22619*,-2,1,6,2
Cc1cccc(N2CCN(S(=O)(=O)c3cccc4nonc34)CC2)c1C,-5,2719,0,0,-4,-2
COc1cc2nc(N3CCN(C(=O)OCc4ccccc4)[C@H](C(=O)NC(C)(C)C)C3)nc(N)c2cc1OC,89*,4611,-14,-1,20,-17
O=C(Cc1ccc(Br)cc1)Nc1ccccc1Cl,0,2436,-2,0,8,-4
NC(=O)c1ccc(N=Cc2c(O)n(Cc3ccco3)c(=O)[nH]c2=O)cc1,-1,5082,3,-1,36*,-1
O=C(C/C=N/OCc1ccc(Cl)cc1Cl)c1ccc(Cl)cc1,-1,22103*,-3,1,-2,-2
